Here are results for 29 molecules from PubChem BioAssay AID2499 (National Center for Advancing Translational Sciences (NCATS), 2010).

Records with an inconclusive call do not appear. A number with no mark means an inactive call. The source made the active and inactive calls. Calls come from the whole dose curve; as a rule, active = well fitted inhibition curve with a large enough effect; inconclusive = small, poorly fitted or top-dose-only effect; inactive = flat fitted curve, though single readings scatter.

The target in this assay is Galactokinase (Homo sapiens) (UniProt P51570). The experiment in a line: Confirmation Assay for Inhibitors of Human Galactokinase (GALK): probe SAR. Conditions: purified GALK, Kinase-Glo ATP depletion luminescence; series mostly up to 115 µM; activity change, negative = inhibition: at the top concentration. The text has this: NIH Molecular Libraries Probe Production Centers Network [MLPCN] NIH Chemical Genomics Center [NCGC] MLPCN Grant: R03 MH085689-01 Assay Submitter (PI): Kent Lai (University of Utah School of Medicine, 50 N Mario Capecchi Drive, Salt Lake City, UT 84132) NCGC Assay Overview Inherited deficiency of galactose-1-phosphate uridyltransferase (GALT) can result in a potentially lethal disorder called Classic Galactosemia (OMIM 230400). Several lines of evidence indicate that an elevated level of galactose-1-phosphate (gal-1-p), the product of galactokinase (GALK), is a major, if not sole, pathogenic mechanism in patients with classic galactosemia. Therefore, finding inhibitors of GALK is a potential novel therapy for this inherent metabolic disease and is the long term goal of this project. Active compounds observed in the qHTS GALK assay (AID: 1868) were cherry picked and re-screened for validation. GALK (provided by Kent Lai) was assayed using ATP and D-(+)-Galactose (Sigma-Aldrich cat# G0750) as substrates. Promega Kinase-Glo Plus (cat# V3774) technology was used to detect the residual ATP following kinetic reaction. Briefly, the Kinase-Glo Plus contains Ultra-Glo [1] luciferase and D-luciferin which generates a bioluminescence signal from the remaining ATP. Kinase reactions with and without GALK were used as negative and positive controls together with Protein Tyrosine Phosphatase CD45 inhibitor (EMD Bioscience cat# 540215) which is shown to inhibit GALK activity.
Chain of Galactokinase (Homo sapiens) (P51570 whole entry, looked up): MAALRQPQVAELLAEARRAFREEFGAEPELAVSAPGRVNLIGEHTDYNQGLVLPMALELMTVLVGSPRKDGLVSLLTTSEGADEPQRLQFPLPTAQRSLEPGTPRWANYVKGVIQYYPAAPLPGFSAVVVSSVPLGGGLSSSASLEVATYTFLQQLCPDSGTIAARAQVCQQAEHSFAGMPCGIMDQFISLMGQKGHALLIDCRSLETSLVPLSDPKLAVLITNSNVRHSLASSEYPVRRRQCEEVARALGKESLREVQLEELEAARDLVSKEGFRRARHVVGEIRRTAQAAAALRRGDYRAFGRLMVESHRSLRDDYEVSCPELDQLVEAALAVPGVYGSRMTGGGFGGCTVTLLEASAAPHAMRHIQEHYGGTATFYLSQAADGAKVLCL
NCGC Assay Protocol Summary: Three uL/well of ATP-buffer solution (35 uM ATP, 20mM HEPES pH8.0, 5 mM MgCl2, 60 mM NaCl, 1 mM DTT, 0.01% BSA final concentration) was dispensed into 1536-well, assay plates (Greiner, solid white medium-binding plates) with Aurora Discovery BioRAPTR Flying Reagent Dispenser (FRD; Beckton-Dickenson). Compound and control solution (23 nL) was transferred to the assay plate using the Kalypsys 1536-pin tool apparatus. One uL/well GALK-galactose solution (5 nM GALK, 100 uM galactose, 20 mM HEPES pH8.0, 5 mM MgCl2, 60 mM NaCl, 1 mM DTT, 0.01% BSA final concentration) was then added using the FRD yielding a total kinase reaction volume of 4 uL/ well. After 1 hour of room temperature incubation, 4 uL Kinase-Glo Plus reagent was added for a final assay volume of 8 uL/well. Luminescence was detected with the ViewLux plate reader (Perkin Elmer, Waltham, MA) after 2 min incubation using a 1 sec exposure time and 2x binning.
In general terms: Kinase-Glo measures the ATP left after a reaction by luminescence.
Turning to `O=C1CCCC2=C1C1(CCCC1)N=C(Nc1nc3cc(Br)ccc3o1)N2`, the Potency is 7.49 µM (active).

In the case of `O=C1CCCC2=C1C1(CCSCC1)N=C(Nc1nc3ccccc3o1)N2`, the Potency was 1.06 µM (active).

On to `CC1CCC2(C1)N=C(Nc1nc3ccccc3o1)NC1=C2C(=O)CCC1` (centres undefined), for which the Potency is 11.9 µM (active).

Turning to `CC1(C)CC(=O)C2=C(C1)NC(Nc1nc3ccccc3o1)=NC2c1cccc(O)c1` (centres undefined), the Potency is 21.1 µM (active).

In the case of `O=C1CCCC2=C1C1(CCCC1)N=C(Nc1nc3ccccc3n1Cc1ccccc1)N2`, the “activity change, negative = inhibition” value was -7.66%.

For the molecule `CC1(C)CC(=O)C2=C(C1)NC(Nc1nc3ccccc3o1)=NC2c1ccccc1Cl` (centres undefined), the Potency is 8.41 µM (active).

On to `O=C1CCCC2=C1C(c1ccccc1Cl)N=C(Nc1nc3ccccc3o1)N2` (centres undefined), for which the Potency was 0.595 µM (active).

Consider `O=C1CCC2=C1C(c1ccccc1Cl)N=C(Nc1nc3ccccc3o1)N2` (centres undefined), for which the Potency was 11.9 µM (active).

`COc1ccc(C2N=C(Nc3nc4ccccc4o3)NC3=C2C(=O)CC(C)(C)C3)cc1` (centres undefined): the “activity change, negative = inhibition” value is -22.4%.

On to `Cc1ccc2oc(NC3=NC4(CCCC4)C4=C(CCCC4=O)N3)nc2c1`, for which the Potency was 5.95 µM (active).

Take `O=C1CCCC2=C1C1(CCSC1)N=C(Nc1nc3ccccc3o1)N2` (centres undefined): the Potency was 2.66 µM (active).

Turning to `O=C1CCCC2=C1C1(CCCCC1)N=C(Nc1nc3ccccc3o1)N2`, the Potency is 13.3 µM (active).

On to `CCC1CCC2(C1)N=C(Nc1nc3ccccc3o1)NC1=C2C(=O)CCC1` (centres undefined), for which the Potency entry is “inactive”.

Turning to `O=C1CCCC2=C1[C@@]1(CCC(c3ccccc3)C1)N=C(Nc1nc3ccccc3o1)N2` (some centres undefined), the “activity change, negative = inhibition” value is -22.8%.

Consider `O=C1CCCC2=C1C(c1ccc(Cl)cc1)N=C(Nc1nc3ccccc3o1)N2` (centres undefined), for which the “activity change, negative = inhibition” value is -19.6%.

Regarding `O=C1CCCC2=C1C1(CCS(=O)(=O)C1)N=C(Nc1nc3ccccc3o1)N2` (centres undefined), the Potency was 6.68 µM (active).

Regarding `Cc1ccc(C2N=C(Nc3nc4ccccc4o3)NC3=C2C(=O)CC(C)(C)C3)cc1` (centres undefined), the “activity change, negative = inhibition” value was 2.65%.

Turning to `COc1ccccc1C1N=C(Nc2nc3ccccc3o2)NC2=C1C(=O)CC(C)(C)C2` (centres undefined), the “activity change, negative = inhibition” value was -2.26%.

As to `Cn1c(NC2=NC3(CCCC3)C3=C(CCCC3=O)N2)nc2ccccc21`, the “activity change, negative = inhibition” value is -25%.

For `CC1(C)N=C(Nc2nc3ccccc3o2)NC2=C1C(=O)CCC2`, the Potency is 47.3 µM (active).

In the case of `O=C1CCCC2=C1C1(CCCC1)N=C(Nc1nc3cc(Cl)ccc3o1)N2`, the Potency is 6.68 µM (active).

On to `O=C1CC(c2ccccc2)CC2=C1C1(CCCCC1)N=C(Nc1nc3ccccc3o1)N2` (centres undefined), for which the “activity change, negative = inhibition” value is -21.5%.

With `Cc1nc(Nc2nc3ccccc3o2)nc2c1C(=O)CC(C)(C)C2`, the “activity change, negative = inhibition” value is -7.11%.

As for `COc1cccc(C2N=C(Nc3nc4ccccc4o3)NC3=C2C(=O)CC(C)(C)C3)c1` (centres undefined), the Potency is 37.5 µM (active).

As to `CC1(C)CC(=O)C2=C(C1)NC(Nc1nc3ccccc3o1)=NC21CCCC1`, the Potency is 6.68 µM (active).

Regarding `O=C1CCC2=C1C1(CCCC1)N=C(Nc1nc3ccccc3o1)N2`, the Potency was 11.9 µM (active).

With `CC1(C)CC(=O)C2=C(C1)NC(Nc1nc3ccccc3o1)=NC2c1cccc(F)c1` (centres undefined), the “activity change, negative = inhibition” value is -4.97%.

As to `O=C1CCCC2=C1C1(CCC1)N=C(Nc1nc3ccccc3o1)N2`, the Potency is 18.8 µM (active).

Consider `O=C1CCCC2=C1C1(CCCC1)N=C(Nc1nc3cc4ccccc4cc3o1)N2`, for which the “activity change, negative = inhibition” value is -18.8%.
